AID923 – qHTS Assay for Allosteric/Competitive Inhibitors of Caspase-1: Spectroscopic Profiling in AFC Spectral Region; Potency, µM (doses to about 57.5 µM), usual class: activators; AID 923, 2007; 1.1% of 75,000 active; compound fluorescence, AFC spectral region (405/520 nm)
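Titrations up to 57 uM read every 20 sec for 3 min (405/520 nm) with 50 nM caspase 1 and 5 uM Ac-WEHD-AFC, pH 7.5 HEPES buffer. Fluorescence-vs-time intercept gave baseline, scaled against on-plate AFC standard.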
A350 autofl – compounds fluorescent in Alexa 350 spectral region; Compound autofluorescence, 340/450 nm, Alexa 350 dye-equivalents; active compounds read high; max dye-equivalent concentration, M; 11% of 59,000 active; in the data active = max dye-equivalent concentration above about 10 nM; inconclusive = mostly about 1.1 nM to 9.6 nM
4MU fluor – 4-MU region autofluorescence | compound autofluorescence, 340/450 nm, 4-MU equivalents; active compounds read high | 11% of 59,000 active | max dye-equivalent concentration, M; in the data active = max dye-equivalent concentration above about 10 nM; inconclusive = mostly about 1.1 nM to 9.6 nM
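Compounds in 100 mM Tris, pH 8.0, incubated 15 min at room temperature, then fluorescence read at 340 nm excitation/450 nm emission. Signal converted to 4-MU dye-equivalent concentration using an on-plate six-point 4-MU standard curve.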
CRE-bla Fsk – alters forskolin-stimulated CRE reporter signaling in CHO cells; 2.5% of 71,000 active; Potency, µM (doses to about 38.2 µM), usual class: activators; CHO CRE-bla reporter (cAMP response element driving beta-lactamase), forskolin EC10, beta-lactamase ratio; active = well fitted activation curve with a large enough effect in the signal ratio, with a control signal flat, not every such curve was filed as active; inconclusive = small, poorly fitted or top-dose-only effect, or effect the other way, or a change in a side signal; the % refers to the signal ratio
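Forskolin analogue NKH 477 at EC10 stimulated CRE-driven beta-lactamase in CHO cells alongside compound dilution series. Beta-lactamase was measured with CCF4, excitation 405 nm, emission ratio 460/530 nm.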
HSD17B inhib – blocks hydroxysteroid 17-beta dehydrogenase activity; Q99714; recombinant HSD17B10, NADH fluorescence kinetic; Potency, µM (titrated, usually from 57.1 µM), usual class: inhibitors; 7.6% of 75,000 active;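 also: the protocol describes HADH2 (HSD17B10) and not the HSD17B4 of the title; nearly all actives have a fitted effect of over 70% in size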
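His-tagged E. coli-expressed HADH2 at 20 nM in 100 mM Tris-HCl pH 9.0 with 0.01 % Tween-20, preincubated 15 min with compound at room temperature. Reaction with 1 mM NAD+ and 90 uM beta-hydroxybutyryl coenzyme A; NADH fluorescence (360/450 nm) read kinetically over 4 min, last minus first point.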
HADH2 inh – inhibitors of human HADH2 dehydrogenase; recombinant HADH2, NADH fluorescence, beta-hydroxybutyryl-CoA; Potency, µM (series often up to 57.1 µM), most hits filed as inhibitors; 3.4% of 73,000 active; also: nearly all actives have a fitted effect of over 60% in size
Target sequence (Q99714 whole entry, looked up, one chain of several): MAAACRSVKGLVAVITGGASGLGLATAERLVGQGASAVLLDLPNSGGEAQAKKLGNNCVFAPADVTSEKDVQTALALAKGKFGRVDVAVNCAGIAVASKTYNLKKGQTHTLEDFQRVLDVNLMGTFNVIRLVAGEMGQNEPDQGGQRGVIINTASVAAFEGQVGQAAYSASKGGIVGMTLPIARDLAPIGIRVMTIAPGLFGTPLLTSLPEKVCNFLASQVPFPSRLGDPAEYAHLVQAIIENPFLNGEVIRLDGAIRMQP
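His-tagged recombinant enzyme from E. coli, 20 nM, preincubated 15 min RT with compound; reaction started with 1 mM NAD+ and 90 uM beta-hydroxybutyryl-CoA in 100 mM Tris-HCl pH 9.0. NADH fluorescence (ex 360/em 450) read over 4 min; last-minus-first difference.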
Of the large screens only hits and unclear results are named; the others gave an inactive call; ! = not active in a repeat. Only some compounds are listed: those with a hit (about 14% of all), similar ones and a draw of the others. Unless noted, calls follow the shape of the dose curve; as a rule, active = well fitted curve in the direction sought with a large enough effect; inconclusive = small, poorly fitted or top-dose-only effect, or another doubt; inactive = no such curve, though single readings can be large; an effect the other way counts as inactive or inconclusive.

COc1ccc(/C=C/C(=O)c2ccc(O)cc2O)cc1	HSD17B inhib inconclusive (no result: A350 autofl, 4MU fluor, CRE-bla Fsk, HADH2 inh)
O=C(CSc1ccc2nnc(-c3cccnc3)n2n1)NCC1CCCO1 (stereo unspecified)	CRE-bla Fsk inconclusive, HSD17B inhib 31.6µM (no result: A350 autofl, 4MU fluor)
OC[C@H]1O[C@@H](n2cnc3cncnc32)[C@H](O)[C@@H]1O	none (no result: A350 autofl, 4MU fluor, CRE-bla Fsk, HADH2 inh)
CCc1ccc2[nH]c(=O)c(CN(CCN(C)C)C(=O)Nc3ccccc3)cc2c1	CRE-bla Fsk inconclusive
COc1cccc2[nH]c3c(N4CCCC(C)C4)ncnc3c12 (stereo unspecified)	A350 autofl 3.77e-08M, 4MU fluor 2.98e-08M, CRE-bla Fsk inconclusive, HSD17B inhib 20µM
CCCCN(Cc1cc2cc(OC)ccc2[nH]c1=O)C(=O)COc1ccccc1	A350 autofl 6.56e-08M, 4MU fluor 5.58e-08M, HSD17B inhib inconclusive
CCOc1ccc(Cn2nnc(C(=O)NCc3ccc(OC)cc3)c2N)cc1	none (no result: A350 autofl, 4MU fluor)
Cc1ccc(-n2c(SCC(=O)Nc3ccc4cn[nH]c4c3)nnc2-c2ccco2)cc1	CRE-bla Fsk inconclusive, HSD17B inhib 25.1µM
Clc1ccc(-c2nc3nc4ccccc4nc3n2Cc2ccco2)cc1	A350 autofl 2.35e-07M, 4MU fluor 1.68e-07M, CRE-bla Fsk inconclusive, HSD17B inhib inconclusive
CCN[C@@H]1CN(CCCOC)S(=O)(=O)c2sc(S(N)(=O)=O)cc21	none
COc1ccccc1-c1nc(C(N)=O)c2[nH]c(=O)n(-c3cccc(C)c3)c2n1	A350 autofl 9.25e-08M, 4MU fluor 9.22e-08M, CRE-bla Fsk inconclusive, HSD17B inhib 25.1µM, HADH2 inh 25.1µM
COCC(=O)N(Cc1cc2ccccc2[nH]c1=O)c1ccc(OC)cc1	none
COc1cccc(NC(=O)c2nnn(CCc3ccccc3)c2N)c1	none (no result: A350 autofl, 4MU fluor)
Oc1ccc(/C=C\c2cc(O)cc(O)c2)cc1	A350 autofl 1.01e-08M!, 4MU fluor 1.16e-08M!, CRE-bla Fsk inconclusive, HSD17B inhib 25.1µM, HADH2 inh 12.6µM
NC(=O)CN1C(=O)C(O)(CC(=O)c2ccccc2O)c2ccccc21 (stereo unspecified)	none (no result: A350 autofl, 4MU fluor)
COc1ccc(-c2cc3ccccc3n2CC(O)CN2CCOCC2)cc1 (stereo unspecified)	CRE-bla Fsk inconclusive, HSD17B inhib 12.6µM, HADH2 inh inconclusive
CC(=O)N(Cc1cc(=O)[nH]c2ccccc12)c1cccc(C)c1	CRE-bla Fsk inconclusive, HSD17B inhib inconclusive, HADH2 inh inconclusive
Cn1c(SCC(=O)Nc2ccc3cn[nH]c3c2)nnc1-c1cccs1	none
CC(=O)OC/C=C(C)/C=C/C=C(C)/C=C/C1=C(C)CCCC1(C)C	HSD17B inhib 39.8µM (no result: A350 autofl, 4MU fluor)
NCC1O[C@@H](OC2C(N)C[C@H](N)[C@@H](O[C@H]3OC(CO)C(O)C(N)C3O)C2O)C(N)C(O)C1O (stereo partly specified)	none (no result: A350 autofl, 4MU fluor, CRE-bla Fsk, HADH2 inh)
COc1ccc2c(c1)c(=O)oc1cc(OCC(=O)N3CCCC(C)C3)ccc12 (stereo unspecified)	A350 autofl 8.34e-07M, 4MU fluor 7.23e-07M, CRE-bla Fsk inconclusive, HSD17B inhib 25.1µM
Cc1csc2nc3ccccc3c(=O)n12	A350 autofl 3.17e-07M, 4MU fluor 3.22e-07M, CRE-bla Fsk 10µM, HSD17B inhib 31.6µM, HADH2 inh inconclusive
COc1ccc(-c2nc(C(N)=O)c3[nH]c(=O)n(-c4cccc(C)c4)c3n2)c(OC)c1	CRE-bla Fsk 10µM, HSD17B inhib inconclusive (no result: A350 autofl, 4MU fluor)
COc1ccc2[nH]c(=O)c(CN(CCCN(C)C)C(=O)Nc3ccccc3)cc2c1	A350 autofl 2.68e-07M, 4MU fluor 2.3e-07M, HSD17B inhib 25.1µM
CC(C)=C1C(=O)C(c2ccccc2)=C2CN3C(=O)N(CCc4ccccc4)C(=O)[C@]3(C)[C@H]21	none (no result: A350 autofl, 4MU fluor)
O=c1c2ccccc2nnn1CSc1nc2cc(Cl)ccc2c(=O)n1Cc1ccco1	CRE-bla Fsk inconclusive
COc1ccccc1-c1nccc(Nc2ccc(F)cc2)n1	none
CCn1c(SCC(=O)Nc2ccc3c(c2)c2ccccc2n3CC)nnc1-c1ccco1	HSD17B inhib 15.8µM, HADH2 inh 12.6µM
Cc1cccc(-n2c(N)cc(=O)[nH]c2=S)c1	none (no result: A350 autofl, 4MU fluor)
COCCn1c(C(=O)N2CCCC2)cc2c1C[C@H]1CN(C(=O)c3ccccc3)[C@@](Cc3ccc(OC)cc3)(C(=O)OC)[C@@H]21	none (no result: A350 autofl, 4MU fluor)

Compound activity as filed in PubChem BioAssay.
